# A number with no mark means an inactive call. Active and inactive are the calls of the source.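 Rule for the calls: active = dose-dependent signal loss with a fitted half-maximal concentration at or below 35 µM; inconclusive = flat fit with 30 to 70% signal loss, or poor fit; inactive = the rest.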
# Test: DiI-HDL fluorescence quenchers, cell-free, dose response, artefact control for SR-BI HDL uptake inhibitor project, biochemical, powder samples, plate reader fluorescence (AID 588403)
# Conditions: cell-free DiI-HDL fluorescence quenching counter-screen, 30 min; series mostly up to 35 µM; activity change, negative = quenching: at the top concentration
Structure (SMILES),"activity change, negative = quenching",outcome
CCC(=O)N1CCc2cc(-c3csc(NC(=O)c4cccc(OC(F)(F)F)c4)n3)ccc21,3.82%,–
O=C(Nc1nc(-c2ccc3c(c2)CCN3)cs1)c1ccco1,-10.5%,–
CCC(=O)N1CCc2cc(-c3csc(NC(=O)c4cccc(OC)n4)n3)ccc21,-1.71%,–
O=C(CN(C(=O)Cn1nnc(-c2ccc3c(c2)OCO3)n1)C1CCCCC1)NC1CCCC1,1.47%,–
CC(C(=O)NC1CCCC1)N(C(=O)Cn1nnc(-c2ccc3c(c2)OCO3)n1)C1CCCCC1 (stereo not given),5.3%,–
COc1ccc(-c2nnn(CC(=O)N(C3CCCCC3)C(C)C(=O)NC3CCCC3)n2)cc1OC (stereo not given),2.89%,–
COc1ccc(-c2cc(CC(=O)N(C3CCCCC3)C(C)C(=O)NC3CCCC3)no2)cc1OC (stereo not given),1.88%,–
CC(C(=O)NC1CCCC1)N(C(=O)Cn1nnc(-c2ccccc2Cl)n1)C1CCCCC1 (stereo not given),-0.377%,–
CC(C(=O)NC1CCCC1)N(C(=O)Cn1nnc(-c2ccc(F)cc2)n1)C1CCCCC1 (stereo not given),-2.08%,–
CCC(=O)N1CCc2cc(-c3coc(N)n3)ccc21,-3.54%,–
CC(C(=O)NC1CCCC1)N(C(=O)Cn1nnc(-c2ccc(Cl)cc2)n1)C1CCCCC1 (stereo not given),3.64%,–
CCC(=O)N1CCc2cc(-c3coc(NC(=O)c4ccco4)n3)ccc21,-2.4%,–
CC(C(=O)NC1CCCC1)N(C(=O)Cn1nnc(-c2ccccc2F)n1)C1CCCCC1 (stereo not given),-4.01%,–
CCC(=O)N1CCc2cc(-c3cnc(NC(=O)c4ccco4)[nH]3)ccc21,0.462%,–
CCC(=O)N1CCc2cc(-c3csc(NC(=O)c4cc(OC)cc(OC)c4)n3)ccc21,-2.6%,–
CC(C(=O)NC1CCCC1)N(C(=O)Cn1nnc(-c2cccc(F)c2)n1)C1CCCCC1 (stereo not given),1.08%,–
CCC(=O)N1CCc2cc(-c3csc(NC(=O)c4ccc(F)c(OC)c4)n3)ccc21,-0.583%,–
C[C@@H]1CN([C@H](C)CO)C(=O)c2cc(NC(=O)Cc3cn(C)c4ccccc34)ccc2O[C@H]1CN(C)S(=O)(=O)c1ccc(Cl)cc1,–,inactive
COc1ccc(-c2nnn(CC(=O)N(CC(=O)NC3CCCC3)C3CCCCC3)n2)cc1OC,-0.763%,–
Cc1ccc(-c2nnn(CC(=O)N(C3CCCCC3)C(C)C(=O)NC3CCCC3)n2)cc1 (stereo not given),1.65%,–
CCCCCCC1CCC/C1=N\NC(N)=S (stereo not given),2.81%,–
CS(=O)(=O)N1CCc2cc(-c3csc(NC(=O)c4ccco4)n3)ccc21,-3.49%,–
CCC(=O)N1CCc2cc(-c3cnc(NC(C)=O)[nH]3)ccc21,-4.51%,–
CCC(=O)N1CCc2cc(-c3csc(NC(=O)c4ccco4)n3)ccc21,0.945%,–
COc1ccccc1-c1nnn(CC(=O)N(C2CCCCC2)C(C)C(=O)NC2CCCC2)n1 (stereo not given),-0.761%,–
CCC(=O)N1CCc2cc(-c3csc(NC(=O)c4cccc(OC)c4)n3)ccc21,-4.37%,–
O=C(Nc1nc(-c2ccc3c(c2)CCN3C(=O)C2CC2)cs1)c1ccco1,-7.46%,–
CC(C)C(=O)N1CCc2cc(-c3csc(NC(=O)c4ccco4)n3)ccc21,-3.58%,–
COc1cccc(-c2nnn(CC(=O)N(C3CCCCC3)C(C)C(=O)NC3CCCC3)n2)c1 (stereo not given),0.879%,–
COC(=O)N1CCc2cc(-c3csc(NC(=O)c4ccco4)n3)ccc21,-5.84%,–

# From PubChem BioAssay AID588403 (Broad Institute, 2011)
